Experimental data from PubChem BioAssay.
Active and inactive are the calls of the source. Unless noted, the rule behind the calls is not given here.

Columns and labels:
[1] = HepG2 liver cancer cell viability effects, profiling panel, resazurin fluorescence, 24 h, PK04 Diversity Set (AID 1172); settings: higher = more signal; note: test concentration not given here
[2] = basal S. cerevisiae growth modulation, no modifier, primary screen, OD600, strain BY4716, 24 h, basal condition (AID 1173); settings: OD600, 24 h, higher = more signal, called active from +8 up or from −8 down
[3] = MM1S myeloma cell viability, profiling panel, resazurin fluorescence, basal, 24 h, PK04 Diversity Set (AID 1174); settings: higher = more signal, called active from +8 up or from −8 down;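 note: MM1S multiple myeloma cell line; test concentration not given here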
[4] = target: Dihydroorotate dehydrogenase (quinone), mitochondrial (Plasmodium falciparum (isolate 3D7)) (UniProt Q08210); assay: PfDHODH enzyme inhibitors, primary screen, biochemical, C-terminal His tag, absorbance 600 nm (AID 1175); settings: DCIP absorbance 600 nm, higher = more signal, called active from +8 up or from −8 down;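 note: recombinant parasite enzyme with a five histidine tag at its C terminus; test concentration not given here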
Dihydroorotate dehydrogenase (quinone), mitochondrial (Plasmodium falciparum (isolate 3D7)), sequence (Q08210 whole entry, looked up): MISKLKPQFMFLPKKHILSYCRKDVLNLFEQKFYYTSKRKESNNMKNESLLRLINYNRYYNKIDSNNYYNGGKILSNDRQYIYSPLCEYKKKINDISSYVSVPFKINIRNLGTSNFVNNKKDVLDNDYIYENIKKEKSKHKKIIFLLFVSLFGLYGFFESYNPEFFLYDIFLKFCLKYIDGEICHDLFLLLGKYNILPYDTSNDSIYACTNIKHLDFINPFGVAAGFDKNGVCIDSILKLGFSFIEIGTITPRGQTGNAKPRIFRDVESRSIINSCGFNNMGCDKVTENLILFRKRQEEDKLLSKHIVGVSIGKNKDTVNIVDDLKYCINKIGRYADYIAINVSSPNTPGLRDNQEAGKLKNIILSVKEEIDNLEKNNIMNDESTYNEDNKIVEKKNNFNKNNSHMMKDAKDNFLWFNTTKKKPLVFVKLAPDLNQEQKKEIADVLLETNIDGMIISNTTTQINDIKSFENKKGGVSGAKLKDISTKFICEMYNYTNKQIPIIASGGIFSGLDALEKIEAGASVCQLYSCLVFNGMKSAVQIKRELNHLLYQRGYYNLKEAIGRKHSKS

[5] = P. aeruginosa biofilm formation inhibitors, primary screen, strain PAO1, LB-PBS medium, absorbance 600 nm (AID 1176); note: test concentration not given here; settings: P. aeruginosa PAO1 growth/biofilm, A600, 12 h; higher = more signal
[6] = S. cerevisiae RM11-1a growth modifiers, primary screen, strain RM11-1a, OD600, basal, 24 h (AID 1177); settings: OD600, 24 h, higher = more signal, called active from +8 up or from −8 down;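 note: cultures grown under basal conditions with no added stressor; test concentration not given here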
[7] = E. coli acrAB mutant growth effects, primary screen, E. coli filamentation inducers, strain DRC39, OD650, 24 h (AID 1178); settings: higher = more signal, called active from +8 up or from −8 down;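 note: growth measured as culture turbidity by optical density at 650 nm; test concentration not given here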
[8] = E. coli acrAB mutant growth effects, primary screen, E. coli filamentation inducers, strain DRC39, OD650, 48 h (AID 1179);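 note: screen aims at cell division blockers that make cells filament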; settings: E. coli DRC39 delta-acrAB growth, higher = more signal, called active from +8 up or from −8 down
[9] = RPMI8226 myeloma cell viability, profiling panel, resazurin fluorescence, basal, 24 h, PK04 Diversity Set (AID 1180); settings: higher = more signal;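 note: RPMI8826 multiple myeloma cell line at 5000 cells per well; test concentration not given here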
[10] = target: E3 ubiquitin-protein ligase XIAP (Homo sapiens) (UniProt P98170); assay: XIAP binders, primary screen, biophysical, small-molecule microarray, fluorescence 635 nm (AID 1181); settings: small-molecule microarray binding, higher = more signal;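 note: score merges 667 nm emission and signal to noise over triplicate slides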
E3 ubiquitin-protein ligase XIAP (Homo sapiens), sequence (P98170 whole entry, looked up): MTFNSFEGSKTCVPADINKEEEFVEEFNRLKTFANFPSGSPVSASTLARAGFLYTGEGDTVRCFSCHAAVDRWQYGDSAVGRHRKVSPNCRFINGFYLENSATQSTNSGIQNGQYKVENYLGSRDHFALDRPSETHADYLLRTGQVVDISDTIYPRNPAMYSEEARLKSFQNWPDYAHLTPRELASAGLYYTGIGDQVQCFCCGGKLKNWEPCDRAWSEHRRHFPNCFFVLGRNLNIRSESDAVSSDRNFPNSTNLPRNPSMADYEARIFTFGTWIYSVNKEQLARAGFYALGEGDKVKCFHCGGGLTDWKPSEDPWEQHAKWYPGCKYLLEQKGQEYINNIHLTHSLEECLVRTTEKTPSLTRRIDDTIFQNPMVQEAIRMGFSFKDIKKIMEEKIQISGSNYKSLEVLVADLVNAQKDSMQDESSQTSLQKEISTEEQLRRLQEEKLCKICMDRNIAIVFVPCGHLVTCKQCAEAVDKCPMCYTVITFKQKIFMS

With `C[C@]1(C(=O)NCC(F)(F)F)c2ccccc2C(=O)N(Cc2cc(C(F)(F)F)cc(C(F)(F)F)c2)[C@H]1c1ccc(CO)cc1` the z-score [1] was 0.373, the z-score [2] was -0.234 (inactive) and the z-score [3] was 1.2 (inactive). The composite z-score [4] was -0.954 (inactive), the z-score [5] was 0.5 (inactive) and the z-score [6] was 0.507 (inactive). For the same molecule, the z-score [7] was 0.712 (inactive), the z-score [8] was 0.827 (inactive) and the z-score [9] was 1.13. For the same molecule, the composite z-score [10] was -0.0099.
For `O=C(N1CCOCC1)[C@]1(CCS(=O)(=O)c2ccccc2)N=C(c2ccc(OCCCO)cc2)O[C@@H]1c1ccccc1`, the z-score [1] was 0.945, the z-score [2] was 1.14 (inactive) and the z-score [3] was 0.564 (inactive). The composite z-score [4] was 2.06 (inactive), the z-score [5] was -0.981 (inactive) and the z-score [6] was 2.17 (inactive). The z-score [7] was 2.71 (inactive), the z-score [8] was 0.546 (inactive) and the z-score [9] was 0.413. For the same molecule, the composite z-score [10] was 0.0379.
In the case of `CC1C2C(CCCO)=CC(C3C(=O)N(C)C(=O)C23)N1Cc1cccc(OC(F)(F)F)c1` (stereo not given), the z-score [1] was -1.25, the z-score [2] was -2.02 (inactive) and the z-score [3] was -0.244 (inactive). For the same molecule, the composite z-score [4] was 0.131 (inactive), the z-score [5] was -0.0099 (inactive) and the z-score [6] was 0.481 (inactive). The z-score [7] was 0.224 (inactive), the z-score [8] was -0.0843 (inactive) and the z-score [9] was -0.278. The composite z-score [10] was 0.245.
With `C=CCOC(=O)[C@H]1[C@@H]2C(=O)O[C@@H](c3ccccc3)[C@@H](c3ccccc3)N2[C@@H](c2ccc(OCCOC(=O)[C@H]3C[C@H]4C(=O)NCC(=O)N4[C@H]3c3ccc(O)cc3)cc2)[C@]12C(=O)Nc1ccccc12` the z-score [1] was -0.0886, the z-score [2] was 1.1 (inactive) and the z-score [3] was 1.02 (inactive). For the same molecule, the composite z-score [4] was 0.814 (inactive), the z-score [5] was 0.916 (inactive) and the z-score [6] was 2.99 (inactive). For the same molecule, the z-score [7] was 0.504 (inactive), the z-score [8] was -0.0754 (inactive) and the z-score [9] was 1.72. The composite z-score [10] was -0.202.
For `[N-]=[N+]=Nc1ccccc1C[C@]1(C(=O)N2CCCCC2)N=C(c2ccc(OCCCO)cc2)O[C@H]1c1ccccc1`, the z-score [1] was -0.256, the z-score [2] was -1.04 (inactive) and the z-score [3] was -2.4 (inactive). The composite z-score [4] was -0.343 (inactive), the z-score [5] was 0.522 (inactive) and the z-score [6] was 0.864 (inactive). For the same molecule, the z-score [7] was 0.463 (inactive), the z-score [8] was 0.647 (inactive) and the z-score [9] was -2.06. The composite z-score [10] was -0.102.
For `CC(C)C[C@@H]1NC(=O)[C@@H]2C[C@H](C(=O)NCCCCCNC(=O)CS)[C@H](c3ccc(O)cc3)N2C1=O`, the z-score [1] was 0.432, the z-score [2] was -1.44 (inactive) and the z-score [3] was 0.974 (inactive). The composite z-score [4] was -0.24 (inactive), the z-score [5] was 2.91 (inactive) and the z-score [6] was -1.38 (inactive). The z-score [7] was -0.692 (inactive), the z-score [8] was -0.539 (inactive) and the z-score [9] was 0.718. For the same molecule, the composite z-score [10] was 0.302.
For `COC(=O)[C@@]1(Cc2ccc(F)cc2)[C@H]2c3cc(C(=O)N(C)C)n(Cc4ccsc4Br)c3C[C@H]2CN1C(=O)c1ccccc1`, the z-score [1] was -1.05, the z-score [2] was 1.08 (inactive) and the z-score [3] was -1.36 (inactive). The composite z-score [4] was -0.713 (inactive), the z-score [5] was 1 (inactive) and the z-score [6] was 0.47 (inactive). The z-score [7] was -1.52 (inactive), the z-score [8] was -0.85 (inactive) and the z-score [9] was -2.7. The composite z-score [10] was 0.447.
In the case of `C=CCNC(=O)[C@@H]1[C@H]2C(=O)O[C@H](c3ccccc3)[C@H](c3ccccc3)N2[C@H](c2ccc(OCCO)cc2)[C@@]12C(=O)Nc1ccc(C#CC3=CCCCC3)cc12`, the z-score [1] was -0.411, the z-score [2] was 0.899 (inactive) and the z-score [3] was -2.16 (inactive). For the same molecule, the composite z-score [4] was 0.106 (inactive), the z-score [5] was 2.29 (inactive) and the z-score [6] was 2.01 (inactive). For the same molecule, the z-score [7] was -0.972 (inactive), the z-score [8] was -0.563 (inactive) and the z-score [9] was -2.96. The composite z-score [10] was -0.178.
With `COc1ccc(CCNC(=O)[C@@]2(C)c3ccccc3C(=O)N(Cc3ccc(OC(F)(F)F)cc3)[C@H]2c2ccc(CO)cc2)cc1` the z-score [1] was 1.4, the z-score [2] was -0.553 (inactive) and the z-score [3] was 0.979 (inactive). The composite z-score [4] was -0.0074 (inactive), the z-score [5] was 1.05 (inactive) and the z-score [6] was 0.362 (inactive). The z-score [7] was 0.0466 (inactive), the z-score [8] was -0.657 (inactive) and the z-score [9] was 1.3. The composite z-score [10] was -0.031.
With `C=C(C(=O)CC[C@@H](OC(=O)c1ccccc1-c1ccccc1C(=O)O)c1ccc(CO)o1)C(C)C` the z-score [1] was -0.31, the z-score [2] was -0.317 (inactive) and the z-score [3] was 0.114 (inactive). The composite z-score [4] was -2.18 (inactive), the z-score [5] was 1.63 (inactive) and the z-score [6] was 0.0083 (inactive). The z-score [7] was 0.159 (inactive), the z-score [8] was -0.171 (inactive) and the z-score [9] was 0.16. It also gave a composite z-score [10] of -0.282.
In the case of `[N-]=[N+]=NCc1ccccc1[C@H]1OC(c2ccc(OCCCO)cc2)=N[C@@]1(Cc1ccccc1N=[N+]=[N-])C(N)=O`, the z-score [1] was 0.794, the z-score [2] was -2.02 (inactive) and the z-score [3] was 0.393 (inactive). The composite z-score [4] was -0.0773 (inactive), the z-score [5] was -0.0963 (inactive) and the z-score [6] was 0.77 (inactive). For the same molecule, the z-score [7] was 0.0162 (inactive), the z-score [8] was 0.394 (inactive) and the z-score [9] was -0.103. The composite z-score [10] was -0.0773.
For `CCCCC(=C=CC[C@@H](O)c1ccc(OCCO)cc1)CCO`, the z-score [1] was 1.02, the z-score [2] was -4.12 (inactive) and the z-score [3] was 1.54 (inactive). The composite z-score [4] was -2.3 (inactive), the z-score [5] was -0.0585 (inactive) and the z-score [6] was 0.271 (inactive). The z-score [7] was 1.34 (inactive), the z-score [8] was 0.672 (inactive) and the z-score [9] was 1.3. For the same molecule, the composite z-score [10] was 0.794.
